# Screen size: about 2,700 compounds; about 160 (5.9%) showed an effect of 50% or more. Only a selection was taken, and strong results are over-represented in it overall.
# Target: Nonstructural protein 3 (Zika virus) (UniProt A0A024AXB9)
# [1] = PRVABC59, Concentration 198.0 uM, Number of replicates 2.0, Standard deviation 0.06482927085509294 %
# Sequence of Nonstructural protein 3 (Zika virus) (A0A024AXB9 as listed by the source): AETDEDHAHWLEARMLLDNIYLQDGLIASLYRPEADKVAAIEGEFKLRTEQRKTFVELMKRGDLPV
structure (smiles),measurement,setting,value
c1ccc2c([C@H]3CCN(C[C@H]4CCCOC4)C3)c[nH]c2c1,inhibition,"PRVABC59, Concentration 49.5 uM, Number of replicates 2.0, Standard deviation 0.2718923543168702 %",3%
same,inhibition,"PRVABC59, Concentration 99.01 uM, Number of replicates 2.0, Standard deviation 1.3138002130824364 %",7.93%
same,inhibition,"PRVABC59, Concentration 198.0 uM, Number of replicates 2.0, Standard deviation 0.8779424567170888 %",17.5%
CCn1ccnc(N2CC[C@H](c3c[nH]c4ccccc34)C2)c1=O,inhibition,"PRVABC59, Concentration 49.5 uM, Number of replicates 2.0, Standard deviation 0.8076182483405395 %",8.04%
same,inhibition,"PRVABC59, Concentration 99.01 uM, Number of replicates 2.0, Standard deviation 0.7356695318349864 %",17.6%
same,inhibition,"PRVABC59, Concentration 198.0 uM, Number of replicates 2.0, Standard deviation 0.07734519898888803 %",32.1%
c1ccc2c(CN3CCCCC3)c[nH]c2c1,inhibition,"PRVABC59, Concentration 49.5 uM, Number of replicates 2.0, Standard deviation 0.27567478108963184 %",10.6%
same,inhibition,"PRVABC59, Concentration 99.01 uM, Number of replicates 2.0, Standard deviation 0.4102311237715717 %",22.8%
same,inhibition,"PRVABC59, Concentration 198.0 uM, Number of replicates 2.0, Standard deviation 0.3445953308233743 %",38%
NS(=O)(=O)c1ccc(C2CCN(Cc3c[nH]c4ccccc34)CC2)cc1,inhibition,"PRVABC59, Concentration 49.5 uM, Number of replicates 2.0, Standard deviation 0.10609946491696037 %",65%
same,inhibition,"PRVABC59, Concentration 99.01 uM, Number of replicates 2.0, Standard deviation 0.029644407368622425 %",80.2%
same,inhibition,"PRVABC59, Concentration 198.0 uM, Number of replicates 2.0, Standard deviation 0.031203503588737417 %",89.2%
OCc1cc(C2CCN(Cc3c[nH]c4ccccc34)CC2)no1,inhibition,"PRVABC59, Concentration 49.5 uM, Number of replicates 2.0, Standard deviation 0.29821086957580095 %",48.5%
same,inhibition,"PRVABC59, Concentration 99.01 uM, Number of replicates 2.0, Standard deviation 0.4460202044782944 %",64.3%
same,inhibition,"PRVABC59, Concentration 198.0 uM, Number of replicates 2.0, Standard deviation 0.7494127761974186 %",75.2%
CCC1CCN(Cc2c[nH]c3ccccc23)CC1,inhibition,"PRVABC59, Concentration 49.5 uM, Number of replicates 2.0, Standard deviation 2.1085872748623196 %",21.4%
same,inhibition,"PRVABC59, Concentration 99.01 uM, Number of replicates 2.0, Standard deviation 0.9763502903682051 %",37.3%
same,inhibition,"PRVABC59, Concentration 198.0 uM, Number of replicates 2.0, Standard deviation 0.045944785323907715 %",55.2%
OC1CCN(Cc2c[nH]c3ccccc23)CC1,inhibition,"PRVABC59, Concentration 49.5 uM, Number of replicates 2.0, Standard deviation 2.7698787458435845 %",5.44%
same,inhibition,"PRVABC59, Concentration 99.01 uM, Number of replicates 2.0, Standard deviation 2.6829105784026894 %",11.6%
same,inhibition,"PRVABC59, Concentration 198.0 uM, Number of replicates 2.0, Standard deviation 2.633683059341965 %",21.9%
O=C(O)c1ccc(C2CCN(Cc3c[nH]c4ccccc34)CC2)cc1,inhibition,"PRVABC59, Concentration 49.5 uM, Number of replicates 2.0, Standard deviation 0.6949576992221913 %",10.8%
same,inhibition,"PRVABC59, Concentration 99.01 uM, Number of replicates 2.0, Standard deviation 0.3163616627681085 %",22.8%
same,inhibition,"PRVABC59, Concentration 198.0 uM, Number of replicates 2.0, Standard deviation 0.22041520507002849 %",37.7%
c1ccc(C2CCN(Cc3c[nH]c4ccccc34)CC2)nc1,inhibition,"PRVABC59, Concentration 49.5 uM, Number of replicates 2.0, Standard deviation 1.1072658196883798 %",59.8%
same,inhibition,"PRVABC59, Concentration 99.01 uM, Number of replicates 2.0, Standard deviation 0.7753455634987777 %",75.2%
same,inhibition,"PRVABC59, Concentration 198.0 uM, Number of replicates 2.0, Standard deviation 0.5497459588871212 %",86%
O=C1NCc2ccccc2C12CCNCC2,inhibition,"PRVABC59, Concentration 49.5 uM, Number of replicates 2.0, Standard deviation 1.3304043012280913 %",0.782%
same,inhibition,"PRVABC59, Concentration 99.01 uM, Number of replicates 2.0, Standard deviation 0.8986974193851874 %",2.65%
same,inhibition,"PRVABC59, Concentration 198.0 uM, Number of replicates 2.0, Standard deviation 5.074631109254522 %",2.34%
CCn1ccnc(N2CC[C@H](C(C)(C)C)C2)c1=O,inhibition,"PRVABC59, Concentration 49.5 uM, Number of replicates 2.0, Standard deviation 2.222905543826298 %",4.07%
same,inhibition,"PRVABC59, Concentration 99.01 uM, Number of replicates 2.0, Standard deviation 1.7617429882024038 %",10.1%
same,inhibition,"PRVABC59, Concentration 198.0 uM, Number of replicates 2.0, Standard deviation 1.0233659428190776 %",20.1%
c1ccc2c(CN3CCC(c4cnco4)CC3)c[nH]c2c1,inhibition,"PRVABC59, Concentration 49.5 uM, Number of replicates 2.0, Standard deviation 0.1050178081967768 %",41.5%
same,inhibition,"PRVABC59, Concentration 99.01 uM, Number of replicates 2.0, Standard deviation 0.24613759530362114 %",59.4%
same,inhibition,"PRVABC59, Concentration 198.0 uM, Number of replicates 2.0, Standard deviation 0.2970051325336013 %",74.9%
COC[C@@H](C)CN1CC[C@H](c2c[nH]c3ccccc23)C1,inhibition,"PRVABC59, Concentration 49.5 uM, Number of replicates 2.0, Standard deviation 1.4380791310486918 %",4.02%
same,inhibition,"PRVABC59, Concentration 99.01 uM, Number of replicates 2.0, Standard deviation 1.4278249713933853 %",8.28%
same,inhibition,"PRVABC59, Concentration 198.0 uM, Number of replicates 2.0, Standard deviation 1.555996909462895 %",14.7%
c1cnc(C2CCN(Cc3c[nH]c4ccccc34)CC2)nc1,inhibition,"PRVABC59, Concentration 49.5 uM, Number of replicates 2.0, Standard deviation 0.6038611636759568 %",44.9%
same,inhibition,"PRVABC59, Concentration 99.01 uM, Number of replicates 2.0, Standard deviation 0.27239407040154384 %",62.7%
same,inhibition,"PRVABC59, Concentration 198.0 uM, Number of replicates 2.0, Standard deviation 0.2641885847586549 %",77.4%
c1ccc2c(CN3CCC(c4ccn[nH]4)CC3)c[nH]c2c1,inhibition,"PRVABC59, Concentration 49.5 uM, Number of replicates 2.0, Standard deviation 1.3620998271263447 %",41.5%
same,inhibition,"PRVABC59, Concentration 99.01 uM, Number of replicates 2.0, Standard deviation 0.5632518321987402 %",58.4%
same,inhibition,"PRVABC59, Concentration 198.0 uM, Number of replicates 2.0, Standard deviation 0.6599886276000965 %",73.5%
COc1cccc(C2CCN(Cc3c[nH]c4ccccc34)CC2)c1,inhibition,"PRVABC59, Concentration 49.5 uM, Number of replicates 2.0, Standard deviation 0.042125269324456455 %",39.6%
same,inhibition,"PRVABC59, Concentration 99.01 uM, Number of replicates 2.0, Standard deviation 0.10921765735719036 %",56.3%
same,inhibition,"PRVABC59, Concentration 198.0 uM, Number of replicates 2.0, Standard deviation 0.2075162463769664 %",67.5%
OC1(c2ccccc2)CCN(Cc2c[nH]c3ccccc23)CC1,inhibition,"PRVABC59, Concentration 49.5 uM, Number of replicates 2.0, Standard deviation 0.6104232594017089 %",13%
same,inhibition,"PRVABC59, Concentration 99.01 uM, Number of replicates 2.0, Standard deviation 0.9927585642556782 %",22.8%
same,inhibition,"PRVABC59, Concentration 198.0 uM, Number of replicates 2.0, Standard deviation 2.2070409642846154 %",34.8%
N#CC1(c2ccccc2)CCN(Cc2c[nH]c3ccccc23)CC1,inhibition,"PRVABC59, Concentration 49.5 uM, Number of replicates 2.0, Standard deviation 0.4200874171769353 %",32%
same,inhibition,"PRVABC59, Concentration 99.01 uM, Number of replicates 2.0, Standard deviation 0.32673315924966934 %",34.4%
same,inhibition,[1],32.8%
Cn1nccc1C1CCN(Cc2c[nH]c3ccccc23)CC1,inhibition,"PRVABC59, Concentration 49.5 uM, Number of replicates 2.0, Standard deviation 1.4229504354820093 %",24.6%
same,inhibition,"PRVABC59, Concentration 99.01 uM, Number of replicates 2.0, Standard deviation 1.2388422115932054 %",38.2%
same,inhibition,"PRVABC59, Concentration 198.0 uM, Number of replicates 2.0, Standard deviation 1.0765748217775348 %",55.9%
c1cncc(C2CCN(Cc3c[nH]c4ccccc34)CC2)c1,inhibition,"PRVABC59, Concentration 49.5 uM, Number of replicates 2.0, Standard deviation 0.34229175267116285 %",61.9%
same,inhibition,"PRVABC59, Concentration 99.01 uM, Number of replicates 2.0, Standard deviation 0.300803069346615 %",77.1%
same,inhibition,[1],87.7%
CCc1cc(C)nc(C2CCN(Cc3c[nH]c4ccccc34)CC2)n1,inhibition,"PRVABC59, Concentration 49.5 uM, Number of replicates 2.0, Standard deviation 0.9221110052573533 %",41.8%
same,inhibition,"PRVABC59, Concentration 99.01 uM, Number of replicates 2.0, Standard deviation 1.5508934318704077 %",59.5%
same,inhibition,"PRVABC59, Concentration 198.0 uM, Number of replicates 2.0, Standard deviation 1.118702788500296 %",75.2%

# Source: ChEMBL document CHEMBL5606458, “ASAP - ZIKV NS2B-NS3 protease fluorescence single point” (2024)
